The values below come from PubChem BioAssay (NCI).

Some test systems named below: NCI-H23 lung; NCI-H226 lung; NCI-H322M lung; HOP-62 NSCLC; NCI-H460 lung; HOP-92 NSCLC; NCI-H522 lung; A549/ATCC NSCLC; 786-0 renal; COLO 205 colon.
Assay in all cases: NCI-60 one-dose screen, 48 h (100 = growth as untreated, 0 = no growth, -100 = all killed)
Holding throughout (details): 10 µM unless noted

This is part of a sample that, as a whole, favours compounds with a hit. Of some 83,000 tested, about 20% had one in any assay.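 Plates (96-well) were seeded with cells, treated with compound at one concentration, and incubated for 48 hours before percent growth was determined.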 Unmarked numbers belong to inactive results. Active and inactive are the calls of the source. How the source made its calls: active means growth percent below 10; inactive means the rest.

Consider `COc1ccc(-c2nnc(SCC(=O)Nc3ccc(C(=O)/C=C/c4ccc(Cl)cc4)cc3)n2-c2ccccc2)cc1`, for which the growth was 91.1% with NCI-H23 lung; 103% in the assay on NCI-H226 lung; 118% with NCI-H322M lung; 100% in the assay with HOP-62 NSCLC; 106% in the assay with NCI-H460 lung; 105% with HOP-92 NSCLC. Also, the growth is 84% with NCI-H522 lung, 88.5% in the assay on A549/ATCC NSCLC, 97.4% in the assay on 786-0 renal and 107% with COLO 205 colon.

Regarding `CC(=O)c1c(O)c(C)c(O)c2c1OC1=CC(=O)/C(=C(/C)N)C(=O)C12C` (stereo not given), the growth was 89.8% with NCI-H23 lung; 73.8% with NCI-H226 lung; 97.3% in the assay on NCI-H322M lung; 94.9% in the assay on HOP-62 NSCLC; 98.2% in the assay with NCI-H460 lung; 99.7% with HOP-92 NSCLC. Also, the growth in the assay on NCI-H522 lung is 77.6%; in the assay on A549/ATCC NSCLC, 83%; with 786-0 renal, 98.3%; with COLO 205 colon it was 95.8%.

`Nc1nc(N)c2cc(CNc3ccc(Cl)c(Cl)c3)ccc2n1`: the growth in the assay with NCI-H23 lung is 42.8%; in the assay with NCI-H226 lung, 45.2%; in the assay with NCI-H322M lung, 29.5%; with HOP-62 NSCLC, 43.1%; with NCI-H460 lung, -48.8% (active); in the assay with HOP-92 NSCLC, -5.15% (active). In addition, the growth is 13.4% with NCI-H522 lung, 17.7% in the assay with A549/ATCC NSCLC, 9.65% (active) in the assay on 786-0 renal and -79.7% (active) with COLO 205 colon.

As to `CC(C)=CCC[C@H](C)c1ccc(C)c2c1OCN(CCO)C2`, the growth in the assay on NCI-H23 lung is 81.7%; in the assay with NCI-H226 lung, 91.2%; with NCI-H322M lung, 104%; in the assay with HOP-62 NSCLC it was 80.4%; with NCI-H460 lung it was 96%; in the assay on HOP-92 NSCLC, 4.21% (active). Further, the growth in the assay on NCI-H522 lung was 78.1%; with A549/ATCC NSCLC, 82.4%; in the assay on 786-0 renal, 61%; with COLO 205 colon, 119%.

Regarding `CN1CCN(Cc2ccc(NC(=O)c3cnc(F)c(C#Cc4cnc(N)c5ncccc45)c3)cc2C(F)(F)F)CC1`, the growth is 28.3% with NCI-H23 lung; -14.2% (active) with NCI-H226 lung; 33.7% in the assay with NCI-H322M lung; 16.6% with HOP-62 NSCLC; 13.1% in the assay on NCI-H460 lung; -8.06% (active) in the assay on HOP-92 NSCLC. Besides, the growth in the assay on NCI-H522 lung is 30%; in the assay with A549/ATCC NSCLC it was 23.3%; in the assay on 786-0 renal, 29.5%; with COLO 205 colon it was -7.96% (active).

In the case of `N[C@@H](CO)C(=O)O`, the growth is 91% in the assay with NCI-H23 lung; 97.7% in the assay with NCI-H226 lung; 103% with NCI-H322M lung; 105% in the assay on HOP-62 NSCLC; 107% in the assay with NCI-H460 lung; 89.8% in the assay on HOP-92 NSCLC. The growth in the assay on NCI-H522 lung is 107%; with A549/ATCC NSCLC, 102%; with 786-0 renal, 95.1%; with COLO 205 colon, 106%.

Take `COc1ccc2[nH]c(O)c(/C=c3/ccc4c(c3)N=C(c3ccc(C(F)(F)F)cc3)N=4)c2c1`: the growth with NCI-H23 lung is 82.4%; in the assay with NCI-H226 lung, 96.9%; with NCI-H322M lung, 76.1%; in the assay on HOP-62 NSCLC, 100%; in the assay on NCI-H460 lung it was 53.5%; in the assay on HOP-92 NSCLC, 71.9%. Moreover, the growth in the assay with NCI-H522 lung is 89.6%; with A549/ATCC NSCLC, 66.4%; in the assay on 786-0 renal, 37.3%; in the assay on COLO 205 colon it was 102%.

`CCCCNCC(O)c1cc2c(Cl)cc(Cl)cc2c2cc(C(F)(F)F)ccc12` (stereo not given): the growth in the assay on NCI-H23 lung is -72.9% (active); in the assay with NCI-H226 lung it was -69.4% (active); with NCI-H322M lung, -82.8% (active); in the assay on HOP-62 NSCLC it was -80.8% (active); in the assay on NCI-H460 lung, -73.9% (active); with HOP-92 NSCLC, -89.5% (active). The growth in the assay on NCI-H522 lung was -78.7% (active); in the assay on A549/ATCC NSCLC it was -83.3% (active); with 786-0 renal, -71.2% (active); in the assay with COLO 205 colon it was -76.8% (active).

As to `CC(=O)OC1Oc2cc(C)c(C)cc2-c2oc(=O)c(-c3cc4ccccc4oc3=O)cc21` (stereo not given), the growth was 85.6% in the assay on NCI-H23 lung; 124% in the assay with NCI-H226 lung; 126% in the assay on NCI-H322M lung; 109% with HOP-62 NSCLC; 108% with NCI-H460 lung; 88.3% in the assay on HOP-92 NSCLC. Besides, the growth was 82.9% with NCI-H522 lung, 113% in the assay on A549/ATCC NSCLC, 79.7% in the assay with 786-0 renal and 121% in the assay on COLO 205 colon.

As for `CC(=O)c1ccc(Nc2nc(Cl)nc(Oc3c(Cl)cccc3Cl)n2)cc1`, the growth in the assay with NCI-H23 lung is 92.3%; in the assay with NCI-H226 lung, 74.9%; in the assay on NCI-H322M lung, 104%; in the assay with HOP-62 NSCLC, 101%; in the assay with NCI-H460 lung it was 79.9%; in the assay with HOP-92 NSCLC it was 81.2%. In addition, the growth in the assay on NCI-H522 lung is 64.4%; in the assay on A549/ATCC NSCLC it was 83.8%; with 786-0 renal it was 100%; in the assay with COLO 205 colon, 99.7%.

Turning to `Nc1nc2ccc([C@@H]3Nc4ccc5[nH]ncc5c4[C@H]4[C@H]5CCC(C5)[C@H]43)cc2s1`, the growth in the assay with NCI-H23 lung was 23.2%; in the assay with NCI-H226 lung, 24.2%; in the assay with NCI-H322M lung it was -13% (active); in the assay on HOP-62 NSCLC, 12.2%; in the assay on NCI-H460 lung it was -26.8% (active); with HOP-92 NSCLC it was 74.7%. The growth was -65.7% (active) with NCI-H522 lung, 25.8% with A549/ATCC NSCLC, 43.9% in the assay with 786-0 renal and 6.12% (active) with COLO 205 colon.

`CCSc1ccc([C@@H]2[C@@H](O)C(=O)N2c2cc(OC)c(OC)c(OC)c2)cc1`: the growth is 34% with NCI-H23 lung; 50.7% in the assay with NCI-H226 lung; 39.4% in the assay on NCI-H322M lung; 22.6% in the assay with HOP-62 NSCLC; 5.97% (active) with NCI-H460 lung; 101% in the assay on HOP-92 NSCLC. Moreover, the growth is 6.56% (active) in the assay with NCI-H522 lung, 20.8% with A549/ATCC NSCLC, 14% in the assay on 786-0 renal and -48.8% (active) with COLO 205 colon.

Consider `CN1CCN(Cc2ccc(NC(=O)c3cncc(C#Cc4ccc(N)nc4)c3)cc2C(F)(F)F)CC1`, for which the growth with NCI-H23 lung is 17.4%; in the assay with NCI-H226 lung, -47.3% (active); in the assay on NCI-H322M lung, 25.9%; in the assay with HOP-62 NSCLC it was 8.59% (active); in the assay on NCI-H460 lung, 6.66% (active); in the assay on HOP-92 NSCLC, -25.5% (active). For the same compound, the growth in the assay on NCI-H522 lung is 23.1%; in the assay on A549/ATCC NSCLC it was 16.2%; in the assay on 786-0 renal, 21.6%; in the assay with COLO 205 colon, -20.4% (active).

For `CCOC(=O)C1=C(C)NC(SCc2nnc(-c3ccc(Cl)cc3)o2)=NC1c1ccc(Cl)cc1` (stereo not given), the growth in the assay with NCI-H23 lung is 78.8%; in the assay on NCI-H226 lung, 69.9%; in the assay on NCI-H322M lung it was 82.3%; with HOP-62 NSCLC, 92.8%; with NCI-H460 lung it was 79%; in the assay with HOP-92 NSCLC, 64.1%. Also, the growth in the assay with NCI-H522 lung was 68.9%; in the assay on A549/ATCC NSCLC, 69%; with 786-0 renal it was 83.4%; in the assay with COLO 205 colon, 79.6%.
